FBW7 activator: FBW7 E3 ligase activators, primary screen, biochemical, AlphaScreen, human; AlphaScreen FBW7–phospho-cyclin E peptide binding, activator screen; normalized activity (activation), % at 26.1 µM; 650,000 compounds, 0.13% hits; AID 1259310, 2017; in the data active = normalized activity above about 1.9%;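 also: purified mutant Fbw7 with reduced substrate affinity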
TEAD-YAP inh: TEAD-YAP interaction inhibition, primary screen, TEAD-YAP interaction inhibitor project, luminescence, HEK-TIYL cells. 640,000 compounds, 1.4% hits. TEAD-Gal4/YAP UAS-luciferase luminescence. inhibition, % at 9.12 µM; in the data active = inhibition above about 32%;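 also: 0% = median of test compound wells and 100% = reference inhibitor wells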
MITF inh: MITF inhibitors, primary screen, biochemical, AlphaScreen, human | AlphaScreen MITF homodimerization, bead proximity signal | inhibition, % at 2.6 µM | 650,000 compounds, 0.91% hits | AID 1259374, 2018; in the data active = inhibition above about 50%;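 also: 0% = vehicle wells with protein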
GPR151 activ: activators of human GPR151, primary screen, cell-based, PathHunter beta-arrestin, luminescence; activation, % at 11.2 µM; PathHunter beta-arrestin GPR151 cells; 650,000 compounds, 1% hits; G-protein coupled receptor 151 (Homo sapiens), Q8TDV0; in the data active = activation above about 4.9%;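 also: 0% = median of compound wells and 100% = cells with positive control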
Target sequence (Q8TDV0 whole entry, looked up): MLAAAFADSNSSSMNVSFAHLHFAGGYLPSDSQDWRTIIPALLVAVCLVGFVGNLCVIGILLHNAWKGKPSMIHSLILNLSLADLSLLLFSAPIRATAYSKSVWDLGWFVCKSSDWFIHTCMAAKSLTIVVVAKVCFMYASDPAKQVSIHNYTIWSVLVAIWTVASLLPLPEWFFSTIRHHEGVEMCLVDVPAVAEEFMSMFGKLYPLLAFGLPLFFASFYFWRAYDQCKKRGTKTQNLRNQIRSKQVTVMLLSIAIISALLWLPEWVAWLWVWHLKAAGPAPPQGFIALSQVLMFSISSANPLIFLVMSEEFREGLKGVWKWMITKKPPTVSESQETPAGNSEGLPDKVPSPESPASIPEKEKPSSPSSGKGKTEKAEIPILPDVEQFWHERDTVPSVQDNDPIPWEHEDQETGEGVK
Active calls of the source: *. Sampled rows, rich in hits. Any-hit rate of the full collection: about 3.4%.

SMILES	FBW7 activator	TEAD-YAP inh	MITF inh	GPR151 activ
CC1CCCN(c2ncnc3c(-c4ccccc4)nsc23)C1 (stereo unspecified)	0	80*	0	1
COc1cccc(C2N(c3ccccc3)N=C(C(C)=O)N2c2ccc(C)c(C)c2)c1OCc1ccccc1 (stereo unspecified)	0	54*	-23	1
CCOc1ccc(C(=O)N2CCN(c3oc(-c4ccc(Cl)cc4)nc3C#N)CC2)cc1	0	2	-3	2
Cc1cc(/C=N/Nc2ncnc(N)c2[N+](=O)[O-])c(C)n1-c1ccccc1	-1	83*	16	-8
CC(C)n1cnc2c(NC3CCN(Cc4ccccc4)CC3)nc(Nc3ccccc3)nc21	0	15	8	0
COc1ccc(Cl)cc1C(=O)NCc1ccc(S(N)(=O)=O)cc1	0	2	-10	-1
COc1nc(NCC(C)C)nc(Oc2ccc(=O)n(-c3ccccc3)n2)n1	2.4*	5	3	0
O=C(NCCc1nnc2n1CCN(CCCc1ccccc1)CC2)c1ccc(F)cc1	0	3	1	0
CC(=O)Nc1ccc(-c2cn3ccccc3n2)cc1	0	39*	-1	-5
COc1ccc(-c2nc(Nc3ccc(C(F)(F)F)cc3)c3ccccc3n2)cc1OC	0	-2	0	-1
COCCNCCOCCOc1cccc(Cl)c1Cl	0	-1	26	-1
COc1ccc(-c2coc3cc(OC)ccc3c2=O)cc1	0	9	-2	-1
c1ccc(-n2cnc3c(NCc4nc5ccccc5[nH]4)nc(Nc4ccncn4)nc32)cc1	0	35*	8	-1
c1ccc2[nH]c(CNc3nc(Nc4cnccn4)nc4c3ncn4-c3ccsc3)nc2c1	0	71*	-11	2
O=[N+]([O-])c1cccc(S(=O)(=O)N2CCc3ccccc32)c1	0	32*	3	0
CC(=O)Nc1ccc(Nc2nc(Nc3ccccc3)nc3c2ncn3-c2ccccc2)cc1	0	46*	2	3
CCn1c(=O)cc(N2CCN(c3cccc(Cl)c3)CC2)[nH]c1=O	0	68*	-6	0
c1ccc(Oc2ccc(Nc3nc(-c4ccccc4)nc4c3ncn4-c3ccsc3)cc2)cc1	0	5	3	-1
O=C(NC1CCN(Cc2ccccc2)CC1)C1CCN(c2ccc(Nc3ccncn3)nn2)CC1	0	4	-8	2
C=CCN1C(=O)/C(=C/c2cc(C)n(-c3cccc(C(=O)O)c3C)c2C)C(=O)NC1=S	0	9	53*	0
COCCNC(=O)/C(C#N)=C/c1ccc(-c2cc(Cl)ccc2Cl)o1	0	-2	-6	-1
Cc1cc(NC(=O)c2ccccc2Cl)ccc1O	0	83*	-23	-4
CC(C)N1CCN(c2ccc(Oc3cc(Nc4ccccc4C(N)=O)c(C(F)(F)F)cn3)cc2)CC1	1	14	12	-1
c1cnn(-c2ccnc(Nc3ccc(N4CCOCC4)cc3)c2)c1	0	-37	-11	-3
Cc1ccc2c(C)nc(N3CCCC(NCC4COc5ccccc5O4)CC3)nc2c1 (stereo unspecified)	1.9*	-18	5	0
SMILES	FBW7 activator	TEAD-YAP inh	MITF inh	GPR151 activ
CCOc1cc(CN2CCN(S(=O)(=O)Cc3ccccc3)CC2)ccc1OC	0	13	-8	1
CC(=O)Nc1ccc(Nc2nc(Nc3ccccn3)nc3c2ncn3-c2ccsc2)cc1	0	45*	-3	-1
CSc1nnc2c(n1)OC(c1cccc(OCc3ccccc3)c1)N(C(C)=O)c1ccccc1-2 (stereo unspecified)	0	1	8	-3
COc1ccc(CN2CCN(C(=O)c3cc(OC)c(OC)c(OC)c3)CC2)c(OC)c1	0	1	38	0
COc1ccc(NC(=O)CSc2nc3cc4c(cc3cc2C#N)OCCO4)c(OC)c1	0	83*	25	-1
CC(C)(C)c1ccc(C(=O)Nc2cccc(F)c2)cc1	0	42*	0	-6
Oc1ccc(Cl)cc1CNc1nc2ccccc2[nH]1	0	-16	-4	2
c1ccc(CNCc2csc(-c3ccccc3)n2)cc1	0	-27	43	-3
COCCCNc1nccn2c(-c3cccc(O)c3)cnc12	-1	51*	5	-1
COCCCN(C(=O)C1CCCC1)c1c(N)n(Cc2ccccc2)c(=O)[nH]c1=O	0	-1	0	1
CCN1CCN(c2nc3c(c(=O)[nH]c(=O)n3C)n2CCC(C)C)CC1	1	4	16	1
C=CCOc1ccccc1CNc1cccc(C(=O)O)c1	0	2	17	-2
Oc1ccccc1-c1nc2cnccn2c1NCc1ccc2c(c1)OCO2	0	57*	-1	0
c1ccc2c(c1)OCC(c1nc3ccc(-c4ncnc5[nH]ccc45)cc3[nH]1)O2 (stereo unspecified)	0	49*	5	0
COc1cc(C2C(C(=O)N3CCCCC3)=C(C)NC3=C2C(=O)CC(C)(C)C3)cc(OC)c1O (stereo unspecified)	0	2	3	0
C=CCOC(=O)C1=C(C)N(CC)C(=O)NC1c1ccc([N+](=O)[O-])cc1 (stereo unspecified)	0	8	11	0
NCCNc1ccc(C(=O)Nc2cccc(C(F)(F)F)c2)cc1[N+](=O)[O-]	0	0	14	0
C=CCN(c1ccccc1)S(=O)(=O)c1ccc(F)c(C(=O)NCCc2ccccc2)c1	0	35*	2	0
COc1ccc(Nc2nc(-c3ccc(C(C)(C)C)cc3)nc3ccccc23)cc1	0	86*	10	0
CCCCC1CCC(c2nnc(-c3ccccc3C)o2)CC1 (stereo unspecified)	0	7	3	-2
COc1ccccc1OCC(=O)Nc1nc(CN2CCc3ccccc3C2)cs1	0	-2	13	-1
Cc1cccc(C)c1OCC(=O)N/N=C/c1ccccc1O	0	51*	13	1
COc1ccc(Cc2cnc(NC(=O)COc3ccccc3OC)s2)cc1	1	48*	-1	1
COc1cc(C(=O)Nc2nc3ccc(C)cc3s2)cc(OC)c1OC	0	6	-5	1
COc1cc(C(=O)N2CCN(c3ccc([N+](=O)[O-])cc3Cl)CC2)cc(OC)c1OC	0	-6	9	0
SMILES	FBW7 activator	TEAD-YAP inh	MITF inh	GPR151 activ
CCN(CC)C(=O)Nc1ccc2nc(-c3ccco3)c(-c3ccco3)nc2c1	-1	-1	73*	0
O=C(Nc1ncc([N+](=O)[O-])s1)c1ccc(Cl)cc1Cl	0	64*	4	-11
CC1CCC(C(C)C)C(OC(=O)c2ccc(CCc3ccc(C(=O)OC4CC(C)CCC4C(C)C)cc3)cc2)C1 (stereo unspecified)	0	5	-9	-2
c1cncc(Nc2nc(NCc3nc4ccccc4[nH]3)c3[nH]cnc3n2)c1	3.0*	0	-8	-2
CCN1CCN(CCCNC(=O)CCCNC(=O)Cn2cnc3sc4c(c3c2=O)CCCC4)CC1	0	6	17	-1
Cc1ccccc1C(=O)Nc1noc2ccccc12	0	43*	-2	-12
CC(C)NCC(O)COc1ccccc1 (stereo unspecified)	0	7	-7	1
COc1ccccc1N1CCN(Cc2cc(COC(C)C)c3cccnc3c2O)CC1	-1	35*	82*	1
CC(C)CCNC(=O)c1cc(=O)[nH]c2ccc(Br)cc12	0	2	4	0

Assay outcomes (PubChem BioAssay)
